According to PubChem BioAssay (NCATS):
Values joined by “and” are separate entries in the source; they are usually repeats but may differ in a detail not shown here. Equal entries are not always repeated. Results filed as inconclusive are left out. A call without a number means that no potency is given here. Active and inactive are the calls of the source. Unless noted, the call rests on the fitted dose curve; in most records, active means well fitted curve in the direction sought with a large enough effect in the repeat runs; inconclusive means weak or mixed curves; inactive means no such curve, though single readings can be large; an effect the other way counts as inactive or inconclusive.

Tests used:
[1] = biological target: Cytochrome P450 2D6 (Homo sapiens) (UniProt P10635); assay: Cytochrome P450 family 2 subfamily D member 6 (CYP2D6) small molecule antagonists: luciferase biochemical (cell-free) qHTS assay (AID 1645840); further: nearly all actives have a fitted effect of over 55% in size
Chain of Cytochrome P450 2D6 (Homo sapiens) (P10635 whole entry, looked up): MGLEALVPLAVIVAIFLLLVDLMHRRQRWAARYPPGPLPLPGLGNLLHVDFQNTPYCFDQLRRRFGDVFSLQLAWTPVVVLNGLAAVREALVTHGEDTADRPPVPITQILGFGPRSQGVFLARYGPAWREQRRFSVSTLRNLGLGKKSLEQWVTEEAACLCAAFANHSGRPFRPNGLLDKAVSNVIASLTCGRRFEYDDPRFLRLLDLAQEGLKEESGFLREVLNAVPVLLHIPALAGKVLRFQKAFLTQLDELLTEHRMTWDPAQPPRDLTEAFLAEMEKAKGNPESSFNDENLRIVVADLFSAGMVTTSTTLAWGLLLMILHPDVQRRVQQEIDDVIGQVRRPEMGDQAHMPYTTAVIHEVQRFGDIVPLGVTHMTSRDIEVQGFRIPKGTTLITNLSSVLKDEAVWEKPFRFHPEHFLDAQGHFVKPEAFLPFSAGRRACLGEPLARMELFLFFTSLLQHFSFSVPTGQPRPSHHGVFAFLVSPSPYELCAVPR
Outline: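 P450-Glo luminescent screen: recombinant CYP2D6 enzyme–proluciferin substrate mix preincubated with compound 10 min at room temperature, then NADPH regeneration added for 1 h at room temperature. Detection reagent added for 20 min; luciferin light read as relative luminescence units.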

[2] = biological target: Cytochrome P450 3A4 (Homo sapiens) (UniProt P08684); assay: Cytochrome P450 family 3 subfamily A member 4 (CYP3A4) small molecule antagonists: luciferase qHTS assay (AID 1645841); further: nearly all actives have a fitted effect of over 45% in size
Chain of Cytochrome P450 3A4 (Homo sapiens) (P08684 whole entry, looked up): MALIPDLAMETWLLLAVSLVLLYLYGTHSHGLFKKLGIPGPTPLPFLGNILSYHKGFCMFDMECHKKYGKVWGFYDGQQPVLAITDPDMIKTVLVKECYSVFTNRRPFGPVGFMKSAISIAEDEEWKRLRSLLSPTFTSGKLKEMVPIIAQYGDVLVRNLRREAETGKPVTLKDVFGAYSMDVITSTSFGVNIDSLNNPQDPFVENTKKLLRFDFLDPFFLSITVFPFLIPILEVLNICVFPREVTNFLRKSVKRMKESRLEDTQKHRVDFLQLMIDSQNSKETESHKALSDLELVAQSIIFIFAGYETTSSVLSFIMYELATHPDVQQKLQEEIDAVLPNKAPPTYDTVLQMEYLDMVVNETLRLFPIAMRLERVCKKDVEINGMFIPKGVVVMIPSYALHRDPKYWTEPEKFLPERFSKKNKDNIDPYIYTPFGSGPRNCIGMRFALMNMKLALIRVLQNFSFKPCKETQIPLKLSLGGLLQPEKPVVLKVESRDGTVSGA
Outline: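 P450-Glo CYP3A4 enzyme with proluciferin substrate was preincubated with DMSO-dissolved compounds for 10 min at room temperature. NADPH regeneration solution started a 1 h reaction. Detection reagent stopped it, and luminescence was read after 20 min.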

[3] = biological target: Cytochrome P450 2C9 (Homo sapiens) (UniProt P11712); assay: Cytochrome P450 family 2 subfamily C member 9 (CYP2C9) small molecule antagonists: luciferase biochemical (cell-free) qHTS assay (AID 1645842); further: nearly all actives have a fitted effect of over 55% in size
Chain of Cytochrome P450 2C9 (Homo sapiens) (P11712 whole entry, looked up): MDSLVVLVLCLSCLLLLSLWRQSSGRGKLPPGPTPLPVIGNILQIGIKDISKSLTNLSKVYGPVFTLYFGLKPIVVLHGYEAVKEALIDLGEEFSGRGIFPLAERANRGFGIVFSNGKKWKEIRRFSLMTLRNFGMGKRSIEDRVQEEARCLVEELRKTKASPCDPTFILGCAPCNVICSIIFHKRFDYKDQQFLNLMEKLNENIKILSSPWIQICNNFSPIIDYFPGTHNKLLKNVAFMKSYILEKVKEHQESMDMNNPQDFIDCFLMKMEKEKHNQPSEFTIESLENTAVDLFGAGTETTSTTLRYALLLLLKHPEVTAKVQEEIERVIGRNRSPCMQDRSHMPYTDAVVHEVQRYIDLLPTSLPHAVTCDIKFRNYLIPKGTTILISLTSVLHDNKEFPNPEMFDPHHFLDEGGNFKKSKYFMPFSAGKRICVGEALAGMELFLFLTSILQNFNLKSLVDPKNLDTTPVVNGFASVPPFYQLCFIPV
Outline: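 Luminescence, after 20 min with luciferin detection reagent, reflected CYP2C9 turnover during a 1 h NADPH-driven reaction at 37C. Enzyme-substrate mix contained 0.4% bovine serum albumin and was preincubated with compound 10 min at room temperature.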

[4] = Primary qHTS for inhibitors of nuclear receptor binding SET domain protein 2 (NSD2) in an isogenic RCH-ACV NSD2 p.E1099K mutant (9B) (AID 1645876; active means well fitted curve in the direction sought with a large enough effect; an effect the other way counts as inactive or inconclusive; further: nearly all actives have a fitted effect of over 70% in size)
[5] = Primary qHTS for inhibitors of nuclear receptor binding SET domain protein 2 (NSD2) in an RCH-ACV wild type WT cells (2C) (AID 1645877; active means well fitted curve in the direction sought with a large enough effect; an effect the other way counts as inactive or inconclusive; further: nearly all actives have a fitted effect of over 70% in size)
Potency means the concentration at half of the fitted maximal effect.

With CC1(C)OC[C@H](NC(=O)Nc2ccc(Br)cc2Br)[C@H](c2ccccc2)O1 the Potency [1] was “inactive”.
With CC(C)(N)c1ncc(-c2ccc(OC(F)(F)F)cc2)[nH]1 the Potency [1] was 23.9 µM (active).
For C=C(C)Cn1c(SCC(=O)c2cccs2)nc2sc3c(c2c1=O)CCCC3, the Potency [1] was “inactive”.
With C=CC(=O)N1CCC(Oc2cc3c(Nc4ccc(Cl)c(Cl)c4F)ncnc3cc2OC)CC1 the Potency [1] was 2.68 µM (active), the Potency [2] was 0.239 µM (active) and the Potency [3] was 9.52 µM (active). For the same compound, the Potency [4] was 4.68 µM (active) and the Potency [5] was 4.68 µM (active).
For COC[C@H](c1ccc(C(F)(F)F)cc1)N1CCN(C2(C)CCN(C(=O)c3c(C)ncnc3C)CC2)C[C@H]1C, the Potency [1] was 16.9 µM (active).
With COc1ccccc1N1CCN(CC[C@@](C)(C(=O)C2CCCCC2)c2ccccc2)CC1 the Potency [1] was 12 µM (active), the Potency [2] was 6.01 µM (active) and the Potency [3] was 8.49 µM (active). The Potency [4] was 16.3 µM (active) and the Potency [5] was 18.3 µM (active).
For O=C(Nc1ccc2[nH]c(=O)oc2c1)C(=O)N1CCC(Cc2ccc(F)cc2)CC1, the Potency [1] was 21.3 µM (active).
For O=S(O)CO, the Potency [1] was “inactive”.
For O=C(c1cc(Cc2n[nH]c(=O)c3ccccc23)ccc1F)N1CCCNCC1, the Potency [1] was “inactive”.
In the case of CC1(C)S[C@@H]2[C@H](NC(=O)C(C(=O)Oc3ccc4c(c3)CCC4)c3ccccc3)C(=O)N2[C@H]1C(=O)O (some centres not stated), the Potency [1] is reported as “inactive”.
With CCCN(CCc1ccsc1)C1CCc2c(O)cccc2C1 (configuration not stated) the Potency [1] was 0.338 µM (active).
In the case of Cc1ccc(C(=O)Nc2ccc(CN3CCN(C)CC3)c(C(F)(F)F)c2)cc1C#Cc1cnc2[nH]ncc2c1, the Potency [1] is reported as 16.9 µM (active), the Potency [2] is reported as 6.01 µM (active) and the Potency [3] is reported as 4.77 µM (active). For the same compound, the Potency [4] was 11.5 nM (active) and 26.3 nM (active) and the Potency [5] was 14.5 nM (active) and 41.7 nM (active).
With O=C(CNC(=O)c1cccc(C(F)(F)F)c1)N[C@@H]1CCN(Cc2ccc(Cl)cc2)C1 the Potency [1] was 0.0535 µM (active).
In the case of CCOc1cn(-c2ccc(F)cc2C)nc1C(=O)Nc1ccc(Oc2ccnc3cc(OC)c(OC)cc23)c(F)c1, the Potency [1] is reported as “inactive”, the Potency [2] is reported as “inactive” and the Potency [3] is reported as “inactive”. The Potency [4] was 4.09 µM (active) and the Potency [5] was 4.09 µM (active).
In the case of CC1(C)Oc2ncnc(N)c2N=C1c1ccc(C23CCC(CC(=O)O)(CC2)CC3)cc1, the Potency [1] is reported as “inactive”, the Potency [2] is reported as “inactive” and the Potency [3] is reported as “inactive”. The Potency [4] was “inactive” and the Potency [5] was “inactive”.
For COc1cccc(N2CCN(C3=Nc4c(F)cccc4[C@H](CC(=O)O)N3c3cc(C(F)(F)F)ccc3OC)CC2)c1, the Potency [1] was “inactive”.
With NS(=O)(=O)c1ccc(N2CCN(CC[C@@H]3OCCc4ccccc43)CC2)cc1 the Potency [1] was 23.9 µM (active), the Potency [2] was “inactive” and the Potency [3] was “inactive”. The Potency [4] was “inactive” and the Potency [5] was “inactive”.
With CC(C)(C)c1ccc2c(c1)CC[C@H]2NC(=O)Nc1cccc2[nH]ncc12 the Potency [1] was “inactive”.
With O=C(CN1C2=NCCN2c2ccccc21)c1ccc(-c2ccccc2)cc1 the Potency [1] was 4.77 µM (active), the Potency [2] was “inactive” and the Potency [4] was 11.5 µM (active). For the same compound, the Potency [5] was 6.49 µM (active).
For FC(F)(F)c1ccc(/C=C/c2nc(COc3ccc(CCCCn4ccnn4)cc3)co2)cc1, the Potency [1] was “inactive”.
In the case of O=[N+]([O-])c1cn2c(n1)OC[C@@H](OCc1ccc(-c3ccc(OC(F)(F)F)cc3)nc1)C2, the Potency [1] is reported as “inactive”.
In the case of Fc1ccc(CN2CCC(Nc3ccc(C(F)(F)F)nn3)CC2)cc1F, the Potency [1] is reported as 1.2 µM (active), the Potency [2] is reported as “inactive” and the Potency [4] is reported as “inactive”. For the same compound, the Potency [5] was “inactive”.
With O=C(NC1CCC1)c1ccc(C#Cc2cccc(F)c2)nc1 the Potency [1] was “inactive”, the Potency [2] was “inactive” and the Potency [3] was “inactive”. For the same compound, the Potency [4] was “inactive”.
With COC(=O)c1ccc2c(c1)nc(NC(=O)c1ccccc1)n2CCCc1ccccc1 the Potency [1] was “inactive”, the Potency [2] was “inactive” and the Potency [3] was 23.9 µM (active). For the same compound, the Potency [4] was “inactive” and the Potency [5] was “inactive”.
For O=c1[nH]c([C@@H]2CCCN2)nc2c1oc1ccc(Cl)cc12, the Potency [1] was “inactive”, the Potency [2] was “inactive” and the Potency [3] was “inactive”. The Potency [4] was 9.16 µM (active) and the Potency [5] was 4.59 µM (active) and 10.5 µM (active).
With CCNC(=O)N1CCCN(c2ccc(C(=O)NCCc3ccc(Cl)cc3Cl)cc2NC(=O)c2cccc(Cl)c2)CC1 the Potency [1] was 4.77 µM (active).
With CN(C)c1cccc(Oc2cnc(Nc3cccc(O)c3)nc2)c1 the Potency [1] was 21.3 µM (active).
For CCN(CC)CCCS(=O)(=O)N[C@H](CCc1ccccc1)c1nc(Cc2ccc(Br)cc2)no1, the Potency [1] was 6.01 µM (active).
For Cc1c(O)cc2c(c1C)O[C@](C)(CCC[C@H](C)CCC[C@H](C)CCCC(C)C)CC2, the Potency [1] was “inactive”.
For COc1ccc(C#Cc2ccc(C(=O)N3CCC[C@@H](O)C3)c(F)c2)cc1, the Potency [1] was “inactive”.
With COc1cc(N(C)CCN(C)C)c(N)cc1Nc1nccc(-c2cn(C)c3ccccc23)n1 the Potency [1] was 19 µM (active).
